In ChEMBL document CHEMBL4513216, “Probing the Open Global Health Chemical Diversity Library for Multistage-Active Starting Points for Next-Generation Antimalarials” (ACS Infect Dis, 2020) one finds INHIBITION data, which are given here for 105 compounds.

About 8,600 (12%) of roughly 69,000 compounds showed an effect of 50% or more. The sample holds strong results, similar compounds and a random draw of the others, so the mix is not that of the screen.

The test system of the experiment is Plasmodium berghei. Description: Screen against P. berghei liver stage (PbLuc), transformed with Luciferase, at 10uM. It counts as functional, HepG2. To be noted: tested at 10 uM.
As to `CCc1ncc(CN2CCCC3(CCC(=O)N(CCC(C)C)C3)C2)cn1` (stereo not given), the INHIBITION was determined as 0.818%.
In the case of `O=C(NCc1ccccn1)[C@H]1COC[C@H]2CN(Cc3ccoc3)C[C@H]21` it was 31.8%; in that of `COCCNC(=O)[C@H]1CN(Cc2scnc2C)C[C@H]2OCC[C@@H]12`, -44.8%; in that of `CCOc1ncccc1CNC(=O)c1c(C)oc(C)c1C`, 29.75%.
Next, `Cc1ncc(C(=O)N2CCOC(C(=O)N3CCCCC3)C2)c(C)n1` (stereo not given): -5.6%.
On to `Cc1ccc2c(c1)C1(CC2)CCN(CC(=O)O)CC1`, for which the INHIBITION was found to be 19.5%.
`CN(Cc1ccco1)Cc1cnc2n1CCN(S(C)(=O)=O)CC2`: the INHIBITION is listed as 31.9%.
Consider `COc1ncccc1CN1CCC2(CCCN2S(C)(=O)=O)CC1`, for which the INHIBITION was found to be 45.2%.
On to `CCc1nc(C2CCCN2Cc2noc(Cc3ccccc3)n2)no1` (stereo not given), for which the INHIBITION is reported as 72.8%.
As to `O=C(C1CCCCC1)N1CCCC2(CCN(c3cnccn3)CC2)C1`, the INHIBITION is reported as -2.35%.
As for `O=C(CN(C1=NCCCC1)c1ccccc1)c1ccc(OC(F)F)cc1`, the INHIBITION was 30.8%.
In the case of `CN(Cc1ccccc1)c1cnn(CC2CCCCO2)c(=O)c1` (stereo not given), the INHIBITION was 28.2%.
As for `Cc1nc(CC2CCCN(Cc3nc4ccccc4c(=O)[nH]3)C2)no1` (stereo not given), the INHIBITION was 45.2%.
`Cc1cnc(C2(C)CCN(Cc3csc(C)n3)CC2)s1`: the INHIBITION is on record as 6.32%.
Regarding `O=C(NCCc1nncn1C1CC1)C1SCCc2ccccc21` (stereo not given), the INHIBITION stood at -4.13%.
In the case of `COc1cccc(OCCNCc2ccccc2)c1` it was 51.5%.
Next, `Cc1[nH]c2ccc(CNc3cc(C(N)=O)ccn3)cc2c1C`: 16.9%.
For the compound `Cc1ccccc1[C@@H]1CN(Cc2c(C)noc2C)C[C@H]1C(=O)O`, the INHIBITION turned out to be 2.25%.
For the compound `Cc1noc(C(C)N2CCC(c3nc4ccccc4[nH]3)CC2)n1` (stereo not given), the INHIBITION was 35.4%.
Next, `CCc1nc(C)c(C(=O)N(C)Cc2cnc3ccccn23)o1`: 10.6%.
As for `Cn1cnc2c1C(COCC1CCOCC1)CN(Cc1ccccn1)C2` (stereo not given), the INHIBITION is listed as 36.9%.
For the compound `NC(=O)CCc1cccc(C2CCNCC2)n1`, the INHIBITION worked out at 6.26%.
Next, `O=C(Nc1cccnc1)[C@H]1C[C@H]2OCC[C@H]2N(C(=O)c2ccsc2)C1`: 3.41%.
In the case of `O=C(c1[nH]nc(C2CC2)c1Cl)N1CCN(S(=O)(=O)c2ccccc2)CC1` it was 77.6%; in that of `CN(C)C(=O)Cc1nc(CN2CCCC2Cn2cccn2)cs1` (stereo not given), 47.9%; in that of `COc1ccccc1Oc1ncccc1CNC(=O)C(C)N1CCCC1` (stereo not given), 21.7%.
Regarding `O=S(=O)(c1ccc(Cl)s1)N1CCCC(c2ncc[nH]2)C1` (stereo not given), the INHIBITION came out at 50.4%.
In the case of `Cc1nnc(-c2cccc(C#N)c2)n1C1CCCN(C(C)C)C1=O` (stereo not given) it was -18.9%.
Consider `COCCN1CCC(CNC(=O)Nc2ccc(F)c(Cl)c2)C1` (stereo not given), for which the INHIBITION worked out at 7.44%.
As to `CCOc1cc(CN(C)CCC#N)ccc1OC(F)F`, the INHIBITION is given as 64.1%.
In the case of `COc1ccc(CN2CCC(CO)(Cc3ccc(Cl)cc3)CC2)c(O)c1` it was 31.6%; in that of `Cc1cccc(CN2C[C@@H]3[C@@H](C(=O)NCC(C)C)CCS(=O)(=O)[C@@H]3C2)c1`, -41.9%; in that of `O=S1(=O)CCN2C(=N1)Oc1ccc(S(=O)(=O)N3CCCC3)cc12`, 86.6%.
As for `Cc1cc(NCCc2c[nH]cn2)nc(-c2cccnc2)n1`, the INHIBITION was -14.1%.
Take `CN(Cc1ccccc1)c1ncccc1CNC1CN2CCC1CC2` (stereo not given): the INHIBITION is recorded as 62.6%.
Next, `COCCCNC(=O)c1c(-n2cnnn2)sc2c1CCC2`: 30.8%; `Cc1nnc(CSCc2ccc(OCC(F)(F)F)nc2)o1`: 56%; `CN(Cc1ccccc1)C(=O)Cn1nc(N2CCSCC2)ccc1=O`: -22.9%.
Consider `CN(Cc1ccc(Br)c2cccnc12)S(C)(=O)=O`, for which the INHIBITION amounted to -17.85%.
As to `Cc1ccoc1C(=O)N1C[C@@H](OCC2CCOCC2)[C@H]2OCCC[C@H]21`, the INHIBITION was found to be 57.1%.
For the compound `Fc1ccc(CNCCn2cccn2)c(Cl)c1`, the INHIBITION is on record as 64.1%.
Turning to `CC(C)CN1Cc2c(C(=O)N(C)C)ncn2-c2ccccc2S1(=O)=O`, the INHIBITION stood at 5.69%.
Next, `CNC(=O)[C@@H](c1ccccc1OC)N1CCC[C@H]1C(=O)N1CC[C@@H](O)C1`: -63.5%; `CCc1cc(N2CCC(N[C@@H]3CS(=O)(=O)C[C@H]3O)CC2)nc(N(C)C)n1`: 35.3%; `CC(C)Cc1cc(CNC(=O)c2ccccc2C2CCNC2)no1` (stereo not given): 68.4%.
For the compound `Cn1ncc2c(NCCCOc3cccnc3)nc(C3CCCC3)nc21`, the INHIBITION was determined as 44.8%.
Turning to `CN(C)C(=O)N1C[C@@H]2COC[C@]2(CNS(C)(=O)=O)C1`, the INHIBITION was found to be 14.2%.
As to `COc1ccc2c(c1)CC(NCc1cccc(CO)c1)CC2` (stereo not given), the INHIBITION is recorded as 47.1%.
For `O=C(NCc1cccnc1)NCC(O)c1ccccc1C(F)(F)F` (stereo not given), the INHIBITION worked out at 16.8%.
For `COc1ccc(-n2cnnc2SCC(=O)N(C)C(C)C)cn1`, the INHIBITION was determined as 59.4%.
Next, `CC1CCN(C(=O)c2occc2COc2cccc(C#N)c2)CC1`: -122%; `CN(C(=O)CNc1ccc(C#N)cc1)C1CCCCC1`: -87.7%.
As for `O=C(c1[nH]nc(C2CC2)c1Cl)N1CCN(C2CC2)CC1`, the INHIBITION is reported as 8.13%.
Regarding `CCN(CC)Cc1cc(C(=O)N2CC(C)(C)[C@@](C)(O)C2)c(C)o1`, the INHIBITION is 35.7%.
Regarding `CCCn1cc(C(=O)NC(C)c2c(C)nn(CC)c2C)c(C)n1` (stereo not given), the INHIBITION is given as 43%.
With `O=C1COC2(CCN(Cc3ccncc3)CC2)CN1`, the INHIBITION is recorded as -55%.
Next, `CCN(Cc1cccc(F)c1)Cn1nc(C)c2c(C)onc2c1=O`: 11.4%; `c1cncc(-c2noc(CNCC3CCCN3c3cccnn3)n2)c1` (stereo not given): -7.81%; `Cc1ccc(CN2CCC3(CC2)OC(C(=O)N(C)C)c2ccccc23)o1` (stereo not given): 34%.
For `CS(=O)(=O)c1cccc(C(N)c2ccc(F)cc2)c1` (stereo not given), the INHIBITION was found to be -9.76%.
For the compound `CC(CNC(=O)c1cccc(-n2cccn2)c1)Cn1ccnc1` (stereo not given), the INHIBITION is listed as -13.6%.
For the compound `COCCC(=O)N1CCC(c2nnc(-c3ccsc3)o2)CC1`, the INHIBITION is on record as 0.75%.
Take `COc1cccc(OCC(=O)N2CCOc3ccncc32)c1`: the INHIBITION turned out to be -28.9%.
In the case of `O=C(NCc1ccccc1F)NCC(O)c1cccc(F)c1` (stereo not given), the INHIBITION is -24.3%.
As to `CN1CCN(Cc2ccc(-c3ccc(C(N)=O)cc3)nc2)CC1`, the INHIBITION stood at 24.2%.
With `COc1ccc(-c2nnc(SCC(=O)NCC(C)C)[nH]2)c(OC)c1`, the INHIBITION is recorded as -30.8%.
As to `COCCN1CCO[C@H]2CN(C(=O)c3cccs3)C[C@H]21`, the INHIBITION turned out to be 77.7%.
Consider `CCn1cc(CN2CCCC2c2nc(C(C)C)no2)cc1C#N` (stereo not given), for which the INHIBITION turned out to be 25.8%.
For the compound `CN(C)c1cncc(C2CCCN2S(=O)(=O)c2cn(C)cn2)n1` (stereo not given), the INHIBITION is 32.8%.
Take `C1CCN(CCO[C@@H]2CC[C@H]3[C@H]2OCCN3CC2CCOCC2)C1`: the INHIBITION is recorded as 34.4%.
For `Cc1ccc2[nH]c(=O)cc(C(=O)N[C@@H]3C[C@@H](CO)N(C)C3)c2c1`, the INHIBITION was determined as 46.7%.
In the case of `CC(C)(NCC(=O)NCC1CC1)c1ccc2c(c1)OCCO2` it was -36.3%; in that of `O=C(O)Cn1ccc2c(Cl)cccc21`, 19.3%.
In the case of `COc1ccccc1-c1c[nH]c(C2CCCN2)n1` (stereo not given) it was -33.3%; in that of `Cc1ccc(C(=O)NS(=O)(=O)c2cc(F)ccc2F)c(=O)[nH]1`, -1.14%; in that of `COc1cccc([C@H]2CN(C(=O)c3cc(C)on3)C[C@@H]2N)c1`, 23.5%.
Regarding `CC1c2ncc(COc3cccnc3)n2CCN1Cc1ccco1` (stereo not given), the INHIBITION is reported as 54.8%.
As for `COC(=O)Cn1c(=O)[nH]c2cn(-c3ccccc3)c(=O)n21`, the INHIBITION is given as -4.56%.
In the case of `CCCN(CC)C(=O)c1cc2c(c3ccccc3n2C)n1C(=O)N(C)C` it was 11.9%; in that of `CN(C)C1CCN(C(=O)Cc2csc(-c3ncccn3)n2)CC1`, -31.3%.
`c1cncc(-c2nccc(CN3CCC(N4CCCCC4)CC3)n2)c1`: the INHIBITION is given as 17.1%.
Next, `CCCN(Cc1cnn(C)c1)S(=O)(=O)c1ccc(F)c(C#N)c1`: -32.4%; `COc1ccc(C(=O)NCCCOC(C)c2ccccc2)c(OC)c1` (stereo not given): 84.4%; `COC(=O)CCn1ccc(=O)c2ccc(OC)cc21`: -7.53%.
In the case of `O=C(c1ccco1)N1CC2(CCNCC2)c2cc(Cl)ccc21`, the INHIBITION stood at 51.9%.
For the compound `Cc1nn(C)c(N(C)C)c1CNC(C)c1cccc(OC(C)C)c1` (stereo not given), the INHIBITION was determined as 27.4%.
For the compound `CC(NC(=O)Cn1cccn1)c1ccc2c(c1)OCCO2` (stereo not given), the INHIBITION is 41.5%.
In the case of `O=C(NC1CCN(c2ccc(-c3ccccc3F)nn2)C1)c1ccc[nH]1` (stereo not given), the INHIBITION is reported as 12.4%.
With `O=C(CCn1cccn1)NCC(c1cccs1)N1CCOCC1` (stereo not given), the INHIBITION amounted to 56.1%.
As for `CCOCCCNC(=O)NC(C)c1ccc(-n2cncn2)cc1` (stereo not given), the INHIBITION turned out to be -31.4%.
For the compound `CCn1nc(C)c(CN(C)S(=O)(=O)c2cnn(C)c2)c1C`, the INHIBITION is listed as 6.83%.
For `CN(CCc1nc2cc(Cl)ccc2[nH]1)C(=O)c1ncn[nH]1`, the INHIBITION is 16.5%.
Turning to `CS(=O)(=O)N1CCN(CC(=O)Nc2cccc(Cl)c2)CC1`, the INHIBITION is reported as 6.83%.
As for `COc1cccc(OCC2CCCN(Cc3ncc[nH]3)C2)c1` (stereo not given), the INHIBITION is 22.6%.
On to `O=C1O[C@@H]2CN(c3cnccn3)C[C@@H]2N1CCCc1ccc(F)cc1`, for which the INHIBITION is 9.4%.
`COc1ccccc1OCc1cc(C(=O)N2C[C@@H](C)O[C@@H](C)C2)n[nH]1`: the INHIBITION stood at -16%.
Take `Cc1cc(C(=O)N2CCCC3(CNC(=O)O3)C2)c2c(C)nn(C)c2n1` (stereo not given): the INHIBITION is listed as 54.1%.
In the case of `Cc1nc2c(c(NC(C)C)n1)CCN(C(=O)c1ccno1)CC2` it was 49.1%; in that of `Cc1nc(CSCCC(=O)NCCNC(=O)OC(C)(C)C)cs1`, -30.7%; in that of `c1ccc(-c2nnc(CNC3CCCN(c4cccnn4)C3)o2)cc1` (stereo not given), -43.25%.
In the case of `COc1c(C2CCCN2c2ncnc3sccc23)c(C)nn1C` (stereo not given) it was 40%.
`Cc1cccc(-c2ccc(C(=O)NCCN3CCOCC3)c(=O)[nH]2)c1`: the INHIBITION amounted to 68.6%.
In the case of `CCc1ccc(C(=O)O)cc1S(=O)(=O)N(C)c1cccc(C#N)c1` it was 24.4%; in that of `O=C(NCCC1CCN(CC(F)(F)F)CC1)C1CCCOC1` (stereo not given), -10.3%.
In the case of `CNC(=O)c1cc2c(nc1NCC(C)C)CCN(S(=O)(=O)C1CC1)CC2` it was -6.75%.
